Compound activity: PubChem BioAssay, several laboratories
WNV NS2B-NS3 inh = blocks West Nile virus NS2B-NS3 protease activity; P06935; WNV NS2B-NS3 protease, fluorogenic substrate Ex360/Em465; stronger effect = lower value; actives 0.18% (n = 65,000); z-score (test concentration not listed); in the data active = z-score below about -3
D1 allo mod = allosteric modulators of human D1 dopamine receptor; HEK293 D1, CRE-luciferase, dopamine EC30 potentiation; actives deviate in either direction; P21728; B-score at 10 µM; actives 5.9% (n = 58,000);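 active = luminescence count or its row- and column-corrected plate score outside the 99.7% band of the plate's sample wells, on either side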
Target sequence (P21728 whole entry, looked up): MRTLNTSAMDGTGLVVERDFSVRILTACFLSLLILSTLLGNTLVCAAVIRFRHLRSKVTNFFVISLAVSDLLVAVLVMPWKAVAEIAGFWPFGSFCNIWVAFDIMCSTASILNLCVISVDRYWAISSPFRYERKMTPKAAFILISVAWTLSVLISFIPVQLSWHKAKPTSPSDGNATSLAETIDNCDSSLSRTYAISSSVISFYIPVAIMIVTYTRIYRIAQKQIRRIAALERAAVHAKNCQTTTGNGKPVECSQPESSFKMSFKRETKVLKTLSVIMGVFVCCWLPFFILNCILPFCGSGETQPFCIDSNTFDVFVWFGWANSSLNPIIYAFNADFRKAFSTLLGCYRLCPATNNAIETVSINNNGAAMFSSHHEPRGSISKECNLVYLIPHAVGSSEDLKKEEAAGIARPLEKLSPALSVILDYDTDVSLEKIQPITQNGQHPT
mHtt clearance = compounds clearing mutant huntingtin protein | actives 0.42% (n = 47,000) | HeLa Exon1htt(103Q)mCFP, aggregate imaging; zero = plate's median compound well | inhibition, % at 1.5 µM;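 active = inhibition of aggregate fluorescence above about 70%, also judged a hit by eye on the cell image, limit read from the data, passing the limit was not always enough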;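 also: cells exposed to compound for three days before fixation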
M1 ag = activates the M1 muscarinic receptor. B-score at 10 µM. CHO-M1 cells, Fluo-4 calcium fluorescence, agonist mode; stronger effect = higher value. actives 3% (n = 64,000);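 active = fluorescence rise, raw or as B-score row- and column-corrected plate score, outside the 99.7% band of its plate's samples, either direction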
M1 antag = blocks the rat M1 muscarinic receptor response to acetylcholine | B-score at 10 µM | CHO-M1 cells, Fluo-4 calcium, ACh EC80 antagonist mode; stronger effect = lower value | P08482 | actives 3.4% (n = 64,000);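 active = calcium fluorescence response, raw or row-and-column corrected B-score, differing from the plate sample mean either way at a set confidence level, mostly lower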
M1 antag conf = M1 muscarinic receptor (rat) antagonism, confirmed. shares compounds with M1 antag. actives 43% (n = 1,700). CHO-M1 cells, Fluo-4 calcium, ACh EC80 antagonism; stronger effect = lower value. AID 677. calcium response (max-min fluorescence) at 10 µM;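 active = calcium response below the same-plate mean of wells given acetylcholine alone at its 80%-effect dose, minus 3 SD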;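 also: raw fluorescence intensity difference in arbitrary instrument units and not normalized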
mGluR4 antag = mGluR4 (human) activity, M1 antagonist secondary assay; shares compounds with M1 antag; CHO-mGluR4 calcium flux, Fluo-4 fluorescence, glutamate EC80; stronger effect = lower value; fluorescence response (max-min) at 10 µM; actives 0.9% (n = 1,700); AID 678;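 active = fluorescence response below the plate's average for near-maximal glutamate wells, less 3 SD of those wells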;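 also: raw unnormalized fluorescence span taken in the window right after glutamate addition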
D1 mod confirm = D1 receptor (human) allosteric modulation, confirmed | shares compounds with D1 allo mod | HEK293 D1 CRE-luciferase, dopamine EC30 potentiation; stronger effect = higher value | luminescence at 10 µM | actives 88% (n = 2,200) | AID 642;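 active = luminescence in either of two replicates above the same-plate mean plus 3 SD of the low-dose dopamine control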
D1 ag no DA = secondary test of D1 modulators: activity without dopamine; shares compounds with D1 allo mod; HEK293 D1 CRE-luciferase, luminescence, no dopamine; stronger effect = higher value; luminescence at 10 µM; actives 0.8% (n = 1,900); in the data active = luminescence above about 3900
Isoprot counter = isoproterenol response counter-screen activity for D1 modulators; shares compounds with D1 allo mod; HEK293 D1 CRE-luciferase, isoproterenol EC30 counter-screen; calls only at 10 µM; actives 63% (n = 2,200); AID 647;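 active = luminescence in either replicate above plate mean of wells with a partly effective reference agonist dose plus 3 SD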;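 also: isoproterenol raises cAMP through native beta-adrenoceptor Gs so signal bypasses D1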
* hit, by the source's call; i = inactive; x = not tested or not shown; + = active, no number. Most compounds without a hit are left out; they make up all but 8.9% or so of the library.

SMILES	WNV NS2B-NS3 inh	D1 allo mod	mHtt clearance	M1 ag	M1 antag	D1 mod confirm	D1 ag no DA	Isoprot counter	others
CCOC(=O)N1CCN(C(=O)C(C)(C)Oc2ccc(Cl)cc2)CC1	2	1.9*	-36	-0.25	-2.6*	7408*	1572	i	M1 antag conf=525;mGluR4 antag=213
Cc1ccc(Cl)cc1NC(=O)COC(=O)C12CC3CC(CC(C3)C1)C2	x	x	4	x	x	x	x	x
CCOC(=O)c1ccc(NC(=O)CSc2nnc(COc3ccccc3)n2C)cc1	0.08	0.16	33	0.33	-0.17	x	x	x
CCN(CC)CCCN1C(=O)C(O)=C(C(C)=O)C1c1ccc(OC)cc1OC (stereo not given)	-2.2	0.17	x	-0.2	0.086	x	x	x
Cn1c(SCC(=O)c2ccc3c(c2)Cc2ccccc2-3)nnc1-c1ccccc1	x	x	10	x	x	x	x	x
c1ccc(-c2oc3ncnc(NCCCn4ccnc4)c3c2-c2ccccc2)cc1	-0.86	3.8*	-38	0.037	-3.9*	9476*	1872	+	M1 antag conf=435;mGluR4 antag=145*
COc1ccc(N2CCN(CCNC(=O)c3cccn4c(=O)c5ccc(Cl)cc5nc34)CC2)cc1	0.62	-0.81	x	0.55	1.3	x	x	x
N#Cc1nc(-c2cccs2)oc1NCc1ccco1	3	9.2*	x	-0.54	0.29	14284*	x	+
NC(=O)c1cc(-c2ccccc2)nc(N2CCOCC2)n1	-0.05	9.8*	-1	0.27	-0.0026	14624*	1472	+
CCn1c(=NC(=O)c2ccc(N3C(=O)CCC3=O)cc2)sc2c(OC)ccc(OC)c21	-1.2	9.9*	x	-0.074	0.36	22036*	1820	+
Cc1ccc(NC(=O)CCc2c(C)nc3ncnn3c2C)cc1	-1.7	-0.25	-30	0.019	0.86	x	x	x
COc1ccc(-c2cn3cccnc3n2)cc1NC(=O)CC(C)C	1.9	-0.94	x	0.1	0.47	x	x	x
COc1ccc(C(=O)CSc2nc3nc(C)cc(C)n3n2)cc1OC	-0.76	11*	-73	-1.9	-0.11	20980*	1924	+
CCOC(=O)c1sc2ccc(S(=O)(=O)N3CCOCC3)cc2c1N	0.1	6.7*	-37	0.044	0.28	5484	x	+
COC(=O)c1ccc(C(=O)OC)c(NC(=O)CCc2ccc(C)o2)c1	-0.61	0.44	-60	-0.43	-0.27	x	x	x
CCOC(=O)c1c(C)[nH]c(C(=O)Cn2c(=O)c3c(ncn3CC)n(Cc3ccccc3)c2=O)c1C	0.2	13*	50	-0.97	-0.85	20428*	1684	+
COc1ccc(CN(C(=O)CSc2nnc(-c3ccc(F)cc3)o2)c2ccc(F)cc2)cc1	-0.63	0.24	x	0.36	0.019	x	x	x
COC(=O)Cn1cnc2ccccc2c1=O	x	x	-44	x	x	x	x	x
CCOC(=O)N1CCN(C(=O)Nc2sc3nc4n(c(=O)c3c2C)CCC(C)CC4)CC1 (stereo not given)	-2.3	-0.28	-67	-0.63	0.15	x	x	x
COc1ccc(-c2cc(N)n(S(=O)(=O)c3c(F)c(F)c(F)c(F)c3F)n2)cc1OC	-1.1	4.9*	-25	-1.3	-2.8	11216*	1688	+
CCOC(=O)NCCc1ccc(OC)cc1	-0.39	3.8*	x	0.32	0.73	8468*	1752	i
COC(=O)c1ccc(CSc2nc(-c3ccc(OC)cc3)nc3c2c(=O)n(C)c(=O)n3C)o1	0.88	-0.38	38	-0.38	0.56	x	x	x
CCC(NC(C)C)C(O)c1ccc(O)c(O)c1 (stereo not given)	0.31	13*	x	0.55	-14*	9904*	3836*	+	M1 antag conf=632;mGluR4 antag=248
N#CCSc1nc2c(cc1C#N)CCCCCC2	-1.2	7.9*	18	0.062	-5.3*	11156*	1660	+	M1 antag conf=205*;mGluR4 antag=259
